From PubChem BioAssay come the findings set out here.

SMILES strings stand for the structures. Calls of active or inactive are those of the source. Unless noted, no rule for the calls is given here.

In assay [1] the test system is Wnt5a (protein binding on small-molecule microarray). In words: Wnt5a binders on small-molecule microarray, primary screen, biophysical, 635/667 nm fluorescence (AID 1142).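 Also: fluorescence read at 667 nm with signal to noise per printed feature.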 As to conditions: 635 nm fluorescence, higher = more signal.
Assay [2] in a line: cell viability in Huh7 cells, primary screen, cytotoxicity control for HCV replication inhibitor project, CellTiter-Glo luminescence, basal, 48 h (AID 1143).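 Also: Huh7 hepatoma cells carrying a hepatitis C replication reporter with no stimulus; test concentration not given here.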 To be noted: Huh7 HCV replicon, higher = more signal, called active from +8 up or from −8 down.
The nature of assay [3]: P. aeruginosa biofilm formation inhibitors, primary screen, PAO1 strain, BacTiter-Glo luminescence, LB-PBS (AID 1144). To be noted: 12 h, higher = more signal.
The nature of assay [4]: CREB reporter modulators without forskolin, primary screen, cell-based, PC12, CRE-LacZ reporter, unstimulated (AID 1145). To be noted: no forskolin, luminescence, 4.5 h, higher = more signal, called active from +8 up or from −8 down.
The nature of assay [5]: CREB reporter modulators under forskolin, primary screen, cell-based, PC12, CRE-LacZ reporter, forskolin-stimulated (AID 1146).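 Also: PC12 cells with 6xCRE LacZ reporter stimulated by forskolin 10 µM; beta-galactosidase reporter signal reflecting CREB driven transcription.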 To be noted: luminescence, 4.5 h, higher = more signal, called active from +8 up or from −8 down.
Assay [6] addresses Streptavidin (Streptomyces avidinii) (UniProt P22629). The experiment in a line: streptavidin binders on small-molecule microarray, primary screen, artefact control for SMM compound annotation, biophysical, 635/667 nm fluorescence (AID 1147).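 Also: signal reflects streptavidin binding to arrayed compounds as a control protein.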 As to conditions: streptavidin binding, higher = more signal.
Assay [7] is described as follows: small-molecule binders of probe aInhba, primary screen, biochemical, small-molecule microarray, 635/667 nm fluorescence (AID 1148).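 Also: score merges 667nm spot fluorescence with signal-to-noise for antibody binding to printed compounds.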 To be noted: higher = more signal.
In assay [8] the target is Torsin-1A (Homo sapiens) (UniProt O14656). The experiment in a line: torsin A binders from cell lysate, primary screen, small-molecule microarray, wild-type, 635/667 nm (AID 1149). To be noted: COS7 hTOR1A-WT lysate, 635 nm fluorescence, higher = more signal.
Assay [9] shares this target. The experiment in a line: small-molecule binders of mutant TOR1A in lysate, primary screen, cell lysate, small-molecule microarray, COS7 lysate, 635/667 nm fluorescence (AID 1150).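 Also: score pools 667 nm emission and signal to noise measuring lysate protein binding.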 To be noted: COS7 hTOR1A mutant lysate, 635 nm fluorescence, higher = more signal.
Assay [10] concerns Sonic hedgehog protein (Shh). In words: small-molecule binders of Shh protein, primary screen, biochemical, small-molecule microarray, 635/667 nm fluorescence (AID 1151).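 Also: Shh protein binding to compounds spotted on small-molecule microarray slides; score combines spot fluorescence intensity with signal-to-noise across triplicate slides.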 To be noted: small-molecule microarray binding, 635 nm fluorescence; higher = more signal.
A short description of assay [11]: E. coli DRC41 culture turbidity changes, primary screen, E. coli filamentation inducer project, strain DRC41, OD650, 48 h (AID 1152).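 Also: E. coli MC1000 strain DRC41 lacking acrAB efflux pump and sulA.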 To be noted: E. coli DRC41 (acrAB sulA), higher = more signal, called active from +8 up or from −8 down.
Assay [12] is described as follows: small-molecule binders of probe aLefty1, primary screen, biochemical, small-molecule microarray, 635/667 nm fluorescence (AID 1153).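 Also: score merges spot fluorescence with signal-to-noise ratio from the scanned slide images.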 To be noted: higher = more signal.
The nature of assay [13]: PSAC antagonists in infected red cells, primary screen, cell-based, P. falciparum Indochina, OD700, 1 h (AID 1154). As to conditions: P. falciparum Indochina infected RBC osmotic lysis, higher = more signal, called active from +8 up or from −8 down.
Assay [14] can be described thus: PSAC antagonists in infected red cells, primary screen, cell-based, P. falciparum Indochina, OD700, 2 h (AID 1155).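 Also: lysis reports solute entry through the parasite surface anion channel PSAC; channel blockers reduce lysis of infected cells.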 To be noted: P. falciparum Indochina infected erythrocytes, osmotic lysis OD700; higher = more signal, called active from +8 up or from −8 down.
Assay [15] can be described thus: osmotic lysis modulators in infected erythrocytes, primary screen, PSAC antagonist project, cell-based, P. falciparum Indochina, OD700, 3 h (AID 1156). To be noted: higher = more signal, called active from +8 up or from −8 down.
A short description of assay [16]: PSAC antagonists in infected red cells, primary screen, cell-based, P. falciparum Indochina, OD700, 18 h (AID 1157). To be noted: P. falciparum Indochina infected erythrocytes, osmotic lysis OD700, 18 h; higher = more signal, called active from +8 up or from −8 down.
Assay [17] can be described thus: modulators of S6 phosphorylation in cells, primary screen, cell-based, A549, cytoblot, luminescence, serum-stimulated (AID 1158).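 Also: serum-stimulated A549 lung adenocarcinoma cells; signal is phosphorylated S6 detected by cytoblot immunostaining with HRP secondary.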 To be noted: A549 phospho-S6 cytoblot, 5 h, higher = more signal.
Assay [18] deals with NADPH oxidase 2 (Homo sapiens) (UniProt P04839). In words: NOX2-dependent H2O2 signal modulators, primary screen, NOX inhibitor project, cell-based, HEK293-NOX2, PMA-stimulated, Amplex Red fluorescence (AID 1159). Also: test concentration not given here. To be noted: 45 min, higher = more signal, called active from +8 up or from −8 down.
For assay [19], the target named is NADPH oxidase 4 (Homo sapiens) (UniProt Q9NPH5). The experiment in a line: NOX4-dependent H2O2 signal modulators, primary screen, NOX inhibitor project, cell-based, HEK293-NOX4, tetracycline-induced, Amplex Red fluorescence (AID 1160). To be noted: 45 min, higher = more signal, called active from +8 up or from −8 down.
Assay [20] concerns the target NADPH oxidase 5 (Homo sapiens) (UniProt Q96PH1). In words: NOX5-dependent H2O2 signal modulators, primary screen, NOX inhibitor project, cell-based, HEK293-NOX5, Amplex Red fluorescence (AID 1161). To be noted: HEK293-NOX5, ionomycin, 45 min, higher = more signal.

Sequence of Torsin-1A (Homo sapiens) (O14656 whole entry, looked up): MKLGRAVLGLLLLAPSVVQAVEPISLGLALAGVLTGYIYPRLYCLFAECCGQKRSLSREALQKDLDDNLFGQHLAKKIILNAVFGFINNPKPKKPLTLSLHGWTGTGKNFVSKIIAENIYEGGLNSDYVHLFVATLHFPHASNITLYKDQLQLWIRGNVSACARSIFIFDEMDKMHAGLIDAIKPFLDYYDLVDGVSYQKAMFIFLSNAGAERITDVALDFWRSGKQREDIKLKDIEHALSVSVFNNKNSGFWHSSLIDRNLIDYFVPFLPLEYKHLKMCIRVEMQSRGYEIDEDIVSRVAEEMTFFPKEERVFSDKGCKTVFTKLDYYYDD
Sequence of NADPH oxidase 4 (Homo sapiens) (Q9NPH5 whole entry, looked up): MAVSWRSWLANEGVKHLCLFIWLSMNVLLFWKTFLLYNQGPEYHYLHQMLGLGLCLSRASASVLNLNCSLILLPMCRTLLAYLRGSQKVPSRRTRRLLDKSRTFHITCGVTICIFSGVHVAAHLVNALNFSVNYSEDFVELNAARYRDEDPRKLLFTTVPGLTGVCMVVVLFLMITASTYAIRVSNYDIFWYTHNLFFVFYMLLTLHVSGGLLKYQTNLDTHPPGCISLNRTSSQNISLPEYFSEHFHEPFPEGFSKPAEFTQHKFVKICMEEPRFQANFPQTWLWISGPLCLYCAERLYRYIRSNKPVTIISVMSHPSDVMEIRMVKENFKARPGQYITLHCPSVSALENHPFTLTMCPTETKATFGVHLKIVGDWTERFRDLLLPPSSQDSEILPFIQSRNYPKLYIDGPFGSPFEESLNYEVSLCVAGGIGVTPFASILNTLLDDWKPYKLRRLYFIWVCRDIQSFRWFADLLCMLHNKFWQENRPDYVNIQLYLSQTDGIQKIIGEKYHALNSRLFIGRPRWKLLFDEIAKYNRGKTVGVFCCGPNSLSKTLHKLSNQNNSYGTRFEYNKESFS
Sequence of NADPH oxidase 2 (Homo sapiens) (P04839 whole entry, looked up): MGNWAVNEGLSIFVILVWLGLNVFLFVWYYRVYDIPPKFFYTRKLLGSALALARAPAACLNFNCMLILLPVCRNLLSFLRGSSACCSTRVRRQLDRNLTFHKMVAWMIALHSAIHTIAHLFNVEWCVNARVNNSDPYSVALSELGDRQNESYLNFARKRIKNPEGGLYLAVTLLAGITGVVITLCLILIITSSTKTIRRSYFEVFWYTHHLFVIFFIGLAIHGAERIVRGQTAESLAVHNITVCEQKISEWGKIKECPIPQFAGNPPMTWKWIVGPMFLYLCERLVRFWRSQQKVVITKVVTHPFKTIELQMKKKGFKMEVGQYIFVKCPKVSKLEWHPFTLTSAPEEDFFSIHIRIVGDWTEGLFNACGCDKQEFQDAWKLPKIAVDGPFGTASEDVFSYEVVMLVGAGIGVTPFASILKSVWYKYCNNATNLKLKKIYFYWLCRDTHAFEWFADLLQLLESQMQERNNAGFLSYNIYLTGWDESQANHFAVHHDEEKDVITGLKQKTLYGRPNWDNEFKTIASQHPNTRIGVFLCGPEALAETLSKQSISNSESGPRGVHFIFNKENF
Sequence of Streptavidin (Streptomyces avidinii) (P22629 whole entry, looked up): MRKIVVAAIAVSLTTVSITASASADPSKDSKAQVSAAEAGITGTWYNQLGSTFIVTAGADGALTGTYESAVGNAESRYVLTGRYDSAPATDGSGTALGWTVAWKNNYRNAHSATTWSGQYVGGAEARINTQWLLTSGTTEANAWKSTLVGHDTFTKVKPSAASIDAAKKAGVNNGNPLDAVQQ
Sequence of NADPH oxidase 5 (Homo sapiens) (Q96PH1 whole entry, looked up): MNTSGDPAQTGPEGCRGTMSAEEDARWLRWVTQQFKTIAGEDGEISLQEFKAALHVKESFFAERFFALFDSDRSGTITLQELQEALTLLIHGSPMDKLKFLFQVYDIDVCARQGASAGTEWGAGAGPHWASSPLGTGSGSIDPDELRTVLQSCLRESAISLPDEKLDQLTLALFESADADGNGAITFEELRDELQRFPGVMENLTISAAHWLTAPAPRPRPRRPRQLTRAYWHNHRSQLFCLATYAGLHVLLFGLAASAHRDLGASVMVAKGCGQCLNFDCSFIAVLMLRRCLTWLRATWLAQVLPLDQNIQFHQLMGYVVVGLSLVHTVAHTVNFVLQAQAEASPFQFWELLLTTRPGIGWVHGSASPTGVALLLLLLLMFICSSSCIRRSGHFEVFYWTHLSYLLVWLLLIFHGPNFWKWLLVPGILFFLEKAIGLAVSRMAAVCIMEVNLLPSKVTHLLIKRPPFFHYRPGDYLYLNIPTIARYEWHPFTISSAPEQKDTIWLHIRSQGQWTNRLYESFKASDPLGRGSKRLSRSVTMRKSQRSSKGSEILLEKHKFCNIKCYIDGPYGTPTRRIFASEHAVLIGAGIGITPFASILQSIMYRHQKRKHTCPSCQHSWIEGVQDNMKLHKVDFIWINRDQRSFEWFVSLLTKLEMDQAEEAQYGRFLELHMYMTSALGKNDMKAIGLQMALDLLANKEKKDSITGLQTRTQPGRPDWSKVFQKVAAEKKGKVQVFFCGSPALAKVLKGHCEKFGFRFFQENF

Take `O=C1OCCC=C[C@H]2OC34C=CCN(Cn5nnc6ccccc65)C(=O)[C@H]3N(CCCO)C(=O)[C@@H]4C12` (stereo not given in full): the composite z-score in [1] was -0.197; in assay [6], -1.01; in assay [7], -0.161; with Torsin-1A (Homo sapiens) [8] it was -0.444; with Torsin-1A (Homo sapiens) [9], -2.04; in assay [10], -0.128. The same compound registered a composite z-score in assay [12] of -0.321. For the same compound, the z-score was -2.61 (inactive) in [2]; -0.413 (inactive) in assay [3]; -0.903 (inactive) in [4]; -0.242 (inactive) in assay [5]; 1.24 (inactive) in assay [11]; 0.502 (inactive) in assay [13]. Also, the z-score was -1.23 (inactive) in assay [14]; 1.65 (inactive) in assay [15]; -1.32 (inactive) in assay [16]; 0.601 in [17]; 0.813 (inactive) in assay [18]; -0.341 (inactive) in [19]. Moreover, the z-score in assay [20] is -1.35.
Turning to `COC(=O)c1c(CC[C@@H](CO)NC(=O)N2CCC[C@H]2Cn2cc(C3(O)CCCCC3)nn2)oc(C(C)=O)c1C(=O)OC`, the composite z-score in [1] was -0.0505; in [6] it was 0.429; in assay [7], -0.0448; with Torsin-1A (Homo sapiens) [8], 0.666; with Torsin-1A (Homo sapiens) [9] it was 0.895; in [10], 1.44. The compound further displayed a composite z-score in [12] of -0.101. Moreover, the z-score in assay [2] was -0.257 (inactive); in assay [3], -0.156 (inactive); in [4], 0.498 (inactive); in assay [5], 0.306 (inactive); in assay [11], -0.955 (inactive); in assay [13] it was 1.35 (inactive). The z-score was 0.092 (inactive) in assay [14]; 1.14 (inactive) in assay [15]; 0.163 (inactive) in assay [16]; -0.0302 in [17]; -0.645 (inactive) in assay [18]; -0.981 (inactive) in assay [19]. Further, the z-score in assay [20] was -1.37.
Consider `COc1ccc(CCNC(=O)[C@@]2(Cc3ccccc3I)c3ccccc3C(=O)N(C3CCCCC3)[C@H]2c2ccc(CO)cc2)cc1`, for which the composite z-score was -0.372 in assay [1]; 0.623 in assay [6]; 0.0198 in [7]; -0.57 with Torsin-1A (Homo sapiens) [8]; -0.0979 in the assay with Torsin-1A (Homo sapiens) [9]; -0.193 in [10]. In assay [12], this compound showed a composite z-score of -0.104. Besides, the z-score was -6.39 (inactive) in [2]; -1.43 (inactive) in assay [3]; -0.0243 (inactive) in [4]; -1.06 (inactive) in assay [5]; 0.535 (inactive) in assay [11]; 3.52 (inactive) in assay [13]. Also, the z-score is 0.502 (inactive) in assay [14]; 1.27 (inactive) in assay [15]; -0.31 (inactive) in assay [16]; 3.35 in assay [17]; 0.189 (inactive) in assay [18]; -1.09 (inactive) in [19]. The compound also displayed a z-score in assay [20] of -2.19.
Regarding `COC(=O)C1=CC(CCCO)=CC(c2ccc(CN3CCCC3)cc2)N(Cc2cccc(OC(F)(F)F)c2)C=C1C(=O)OC` (stereo not given), the composite z-score was -0.0146 in assay [1]; 0.644 in assay [6]; 0.0769 in [7]; 0.648 with Torsin-1A (Homo sapiens) [8]; 1.18 with Torsin-1A (Homo sapiens) [9]; -0.136 in [10]. The compound further yielded a composite z-score in assay [12] of 0.241. Moreover, the z-score in assay [2] is -2.24 (inactive); in assay [3] it was 1.23 (inactive); in [4], -0.554 (inactive); in assay [5], -0.727 (inactive); in assay [11], -0.418 (inactive); in assay [13] it was 0.119 (inactive). For the same compound, the z-score was -0.984 (inactive) in [14]; 0.456 (inactive) in assay [15]; -2.27 (inactive) in assay [16]; 1.38 in assay [17]; 0.439 (inactive) in assay [18]; -0.351 (inactive) in assay [19]. The compound also yielded a z-score in assay [20] of 0.628.
Take `Cc1ccc(S[C@]2(C(=O)NCc3ccccc3)CC(=O)N(C3CCCCC3)[C@@H]2c2ccc(CO)cc2I)cc1`: the composite z-score in [1] is 0.301; in assay [6], 1.5; in assay [7], -0.0221; with Torsin-1A (Homo sapiens) [8], 0.0358; with Torsin-1A (Homo sapiens) [9], 0.944; in [10], 0.259. For the same compound, in assay [12], the composite z-score was -0.142. The z-score was -4.53 (inactive) in [2]; -0.183 (inactive) in [3]; 0.389 (inactive) in assay [4]; 1.01 (inactive) in [5]; -0.148 (inactive) in assay [11]; 5.8 (inactive) in assay [13]. The z-score was 1.34 (inactive) in assay [14]; 1.04 (inactive) in assay [15]; 0.841 (inactive) in assay [16]; 0.0194 in [17]; -0.031 (inactive) in [18]; 0.193 (inactive) in assay [19]. The same compound returned a z-score in [20] of 1.79.
`COc1ccc(C#Cc2ccc3c(c2)[C@]2(C(=O)N3)[C@H](c3ccc(OCCO)cc3)N3[C@H](c4ccccc4)[C@H](c4ccccc4)OC(=O)[C@H]3[C@@H]2C(=O)NC[C@H](O)c2ccccc2)cc1`: the composite z-score in [1] is 0.501; in assay [6], 0.777; in [7], 0.122; with Torsin-1A (Homo sapiens) [8], -0.0854; with Torsin-1A (Homo sapiens) [9], 0.327; in assay [10], 1.32. In assay [12], this compound had a composite z-score of 0.145. Further, the z-score in assay [2] was -2.47 (inactive); in assay [3], -0.506 (inactive); in assay [4], -0.491 (inactive); in assay [5], -0.808 (inactive); in assay [11], 1.01 (inactive); in [13], 1.97 (inactive). The z-score was 1.76 (inactive) in assay [14]; -0.403 (inactive) in assay [15]; 1.08 (inactive) in [16]; 0.0701 in assay [17]; 0.893 (inactive) in [18]; 0.194 (inactive) in [19]. In assay [20], the z-score was -0.0443.
`CCCCC(=C=CC[C@H](O)c1ccc(OCCO)cc1)CCO`: the composite z-score is -0.0188 in assay [1]; -0.209 in [6]; -0.0451 in assay [7]; 0.678 with Torsin-1A (Homo sapiens) [8]; 1.58 in the assay with Torsin-1A (Homo sapiens) [9]; 0.011 in [10]. The compound also showed a composite z-score in assay [12] of -0.0967. Further, the z-score in assay [2] was -1.08 (inactive); in assay [3], 0.489 (inactive); in assay [4], 2.57 (inactive); in assay [5] it was 0.0098 (inactive); in [11], -0.495 (inactive); in assay [13], 12.9 (active). Further, the z-score in assay [14] was 1.77 (inactive); in assay [15], 1.06 (inactive); in assay [16], 0.627 (inactive); in assay [17] it was -0.517; in [18], -0.649 (inactive); in assay [19], -0.798 (inactive). This compound came in with a z-score in assay [20] of -2.06.
For the compound `[N-]=[N+]=NCc1ccccc1[C@@H]1OC(c2ccc(OCCCO)cc2)=N[C@]1(CCS(=O)(=O)c1ccccc1)C(=O)O`, the composite z-score in assay [1] is 0.132; in assay [6], 0.659; in assay [7], -0.0589; with Torsin-1A (Homo sapiens) [8] it was 0.134; with Torsin-1A (Homo sapiens) [9] it was 1.09; in [10], -1.42. In [12], this compound returned a composite z-score of 0.186. Moreover, the z-score in assay [2] is 0.0514 (inactive); in assay [3], -0.127 (inactive); in assay [4], 1.06 (inactive); in assay [5] it was -0.0084 (inactive); in assay [11] it was -0.0791 (inactive); in [13], 18.8 (active). Also, the z-score in [14] is 4.31 (inactive); in [15], 0.296 (inactive); in assay [16], 0.716 (inactive); in assay [17] it was -0.0381; in [18] it was 1.19 (inactive); in assay [19] it was 1.33 (inactive). In addition, the z-score in [20] came to 2.11.
